Experimental data as given in PubChem BioAssay AID1845225 (National Center for Advancing Translational Sciences (NCATS), 2023).
Records with an inconclusive call do not appear. Calls of active or inactive are those of the source. Calls come from the whole dose curve; as a rule, active = well fitted curve in the direction sought with a large enough effect; inconclusive = small, poorly fitted or top-dose-only effect, or effect the other way, or another doubt; inactive = no such curve, though single readings can be large or run the other way.

Test: Confirmatory redox qHTS assay for identification of artifact compounds.
Details: Amplex Red/HRP redox cycling with DTT, fluorescence; series mostly up to 39 µM
Text: PI: Alexander Tropsha Ph.D. UNC Eshelman School of Pharmacy University of North Carolina, Chapel Hill, North Carolina Hits from high-throughput screening (HTS) of chemical libraries are often false positives due to their interference with the assay detection technology. In response to this problem, we generated the largest publicly available library of chemical liabilities and developed a free webtool to predict HTS artifacts, both of which are described herein. More specifically, we generated, curated, and integrated HTS datasets for thiol reactivity, redox activity, and luciferase (firefly and nano) activity. Using these curated datasets, we developed and validated several Quantitative Structure-Interference Relationship (QSIR) models to predict nuisance behavior. […] These models were employed for virtual profiling of the National Center for Advancing Translational Science's (NCATS) in-house library, and 256 compounds for each assay were selected for the experimental validation of nuisance behavior. The BA for these external predictions ranged from 58 to 78% for compounds within the applicability domains of the models. […] The models developed in this study, along with aggregation models previously developed by our group (SCAM Detective) were implemented in "Liability Predictor," an online tool which may be used as part of chemical library design or for triaging HTS hits. Both the models and the curated datasets are publicly available at https://liability.mml.unc.edu/.
PROTOCOL TABLE SEQUENCE No. (e.g., 1, 2, 3, etc.); […] (e.g., Cells, Incubation, Reagent, etc.); VALUE; DESCRIPTION. 1; Reagent; 3 uL; Amplex Red and HRP mixture. 2; Compounds and control; 16 nL; Kalypsis pin tool (Wako USA) equipped with a 1536-well pin head. 3; Incubation; 15 min. 4; Reagent; 1 uL; […]. 5; Incubation; 30 min. 6; Detection; Fluorescence, ViewLux microplate reader, 525 nm excitation, 598 nm emission. NOTES (numbers refer to Sequence numbers above) 1. 3 uL of a mixture containing Amplex Red (25 uM final concentration) and horseradish peroxidase (HRP; 250 mU/mL final concentration) in assay buffer (HBSS) was dispensed into all wells of a 1536-well assay plate (solid-bottom black plate; Greiner Bio One, Monroe, NC). 2. […] 3. 15 min. incubation at room temperature protected from light. 4. 1 uL of DTT (prepared fresh; final concentration 250 uM) was dispensed for a final assay volume of 4 uL. 5. Plates were centrifuged (121xg, 15 seconds) and incubated for 30 minutes at room temperature protected from light. 6. Samples were read for fluorescence (Ex/Em = 525(20)/598(25) nm) on a ViewLux CCD imager (PerkinElmer). Data were normalized to DMSO (0% activity) and DA3003 (10 uM final concentration; 100% activity) and the resulting percent inhibition data were fitted to a 4-parameter Hill equation using NCATS in-house software.
In the case of `Clc1ccccc1CNc1ncnc2nc[nH]c12`, the outcome is reported as “inactive”.
With `O=C1c2ccccc2C(=O)N1c1cnc2ccccc2c1` the outcome was “inactive”.
With `C=C[C@@]1(C)C[C@H](OC(=O)CSC(C)(C)CNC(=O)[C@@H](N)C(C)C)[C@@]2(C)C(C)CC[C@@]3(CCC(=O)[C@@H]32)[C@H](C)[C@H]1O` (stereo not given in full) the outcome was “inactive”.
In the case of `CCCCN1C(=O)c2[nH]nc(-c3ccccc3O)c2C1c1ccc(C(C)(C)C)cc1` (stereo not given), the outcome is reported as “inactive”.
For `CN1C(C(=O)Nc2ccc(F)cc2F)=CC(c2cccs2)=NS1(=O)=O`, the outcome was “inactive”.
With `O=C(NC1CCCCCC1)c1ccc(CS(=O)c2ccc(Br)cc2)o1` (stereo not given) the outcome was “inactive”.
With `COc1ccc(NC(=O)C(Cc2ccccc2)n2cccc2)c(OC)c1` (stereo not given) the outcome was “inactive”.
For `Cc1cc(C(=O)N2CCN(c3cccc(Cl)c3)CC2)c2c(C)nn(-c3ccccc3Cl)c2n1`, the outcome was “inactive”.
For `O=C(Nc1nnc(-c2ccccc2)s1)c1ccc(S(=O)(=O)N2CCCC2)cc1`, the outcome was “inactive”.
For `Cc1ccc(-n2ncc(C(=O)N3CCN(c4ccccn4)CC3)c2C2CCN(C(=O)OC(C)(C)C)CC2)cc1C`, the outcome was “inactive”.
For `Cc1cc(C)cc(NC(=O)CSc2cc(C)[nH]c(=O)n2)c1`, the outcome was “inactive”.
With `CN1C(CC(=O)c2ccccc2)CCCC1CC(O)c1ccccc1` (stereo not given) the outcome was “inactive”.
In the case of `O=c1c2ccccc2sn1-c1cc(S(=O)(=O)N2CCOCC2)ccc1N1CCCCC1`, the outcome is reported as “inactive”.
With `CCOC(=O)c1c(C)[nH]c(CCC(=O)NCCCN2CCN(c3ccc(F)cc3)CC2)c1C` the outcome was “inactive”.
In the case of `COC(=O)c1ccccc1NC(=O)[C@H]1O[C@@H]2OC(C)(C)O[C@@H]2[C@H]2OC(C)(C)O[C@H]21`, the outcome is reported as “inactive”.
In the case of `CCOc1ccc(C(=O)N2CCC(c3nc(-c4ccc(S(=O)(=O)N5CCCC5)cc4)no3)CC2)cc1`, the outcome is reported as “inactive”.
In the case of `COc1cc2c(NC3CCN(C(C)C)CC3)nc(N3CCCN(C)CC3)nc2cc1OCCOCCN(C)C`, the outcome is reported as “inactive”.
For `CCC(C)NC(=O)c1ccc2nc(-c3cccs3)c(-c3cccs3)nc2c1` (stereo not given), the outcome was “inactive”.
With `CCCCCC(O)/C=C/C=C\CCCCCCCC(=O)O` (stereo not given) the redox activity vs DA3003 was -1.07% [at 0.303 µM] (inactive).
With `O=C(NCCc1csc(-c2cccc(F)c2)n1)C(=O)Nc1cc(F)ccc1F` the outcome was “inactive”.
For `C=C[C@@H]1C[C@@H](C=C)OP(=O)(O[C@@H](C=C)[C@@H](C)C(=O)OC)O1` (stereo not given in full), the outcome was “inactive”.
With `CCc1ccc(CN2C(=O)c3ccccc3C2C(=O)NCCc2ccc(OC)c(OC)c2)cc1` (stereo not given) the outcome was “inactive”.
With `Cc1ccc(CNC(=O)c2c(-c3ccccc3Cl)noc2C)o1` the outcome was “inactive”.
In the case of `Cc1cc(NC(=O)c2ccc([S+](=O)([O-])NCc3ccc(Cl)c(Cl)c3)cc2)no1`, the outcome is reported as “inactive”.
With `O=C(NCCSc1c(-c2ccc(Br)cc2)[nH]c2ccccc12)c1ccc(S(=O)(=O)N2CCOCC2)cc1` the outcome was “inactive”.
In the case of `COc1cc2c(NC3CCN(C(C)C)CC3)nc(N3CCCN(c4ccccc4)CC3)nc2cc1OCCCN1CCCCC1`, the outcome is reported as “inactive”.
For `COc1cc2c(NC3CCN(C)CC3)nc(N3CCCN(C)CC3)nc2cc1OCCCN(C)C`, the outcome was “inactive”.
For `O=C(Nc1cccc(Br)c1)N1CCC(CN2CCCCC2)CC1`, the outcome was “inactive”.
With `COC(=O)c1c(OCc2ccccn2)cc(=O)n2c1CCN(C(=O)c1n[nH]c3c1CCCC3)CC2` the outcome was “inactive”.
With `COc1ccc(N2CCN(Cc3cc(=O)oc4ccc(OC)cc34)CC2)cc1` the outcome was “inactive”.
With `CCC(CC)c1nn2c(=O)cc(COc3ccc(NC(=O)c4ccccc4C)cc3)nc2s1` the outcome was “inactive”.
With `COc1cc2c(NC3CCN(C)CC3)nc(N3CCCN(C)CC3)nc2cc1OCCCCC(N)=O` the outcome was “inactive”.
In the case of `Cc1ccc(Cl)cc1N1C(=O)N(Cc2ccc(C#N)cc2)c2ccccc2S1(=O)=O`, the outcome is reported as “inactive”.
In the case of `COc1ccc(C(=O)Nc2ccc(-n3nncc3-c3ccccc3)cc2)cc1OC`, the outcome is reported as “inactive”.
For `CCOc1ccc(CNC(=O)CN2C(=O)CSc3c2c(C)nn3-c2ccccc2)cc1`, the outcome was “inactive”.
With `Cc1nc(-c2ccccc2C(C)C)nc(NCc2ccc(-c3cccnc3)cc2)c1C` the outcome was “inactive”.
For `CCCCCCCCOc1ccc(C(=O)O)cc1`, the outcome was “inactive”.
With `O=C(NNCNNC(=O)c1ccncc1)c1ccncc1` the outcome was “inactive”.
For `COc1ccccc1CNC(=O)CCCn1c(=O)c2ccccc2n(CC(=O)Nc2ccc(C)cc2Cl)c1=O`, the outcome was “inactive”.
For `Cc1cc2c(s1)c1cnn(Cc3cc(F)c(Cl)cc3Cl)c(=O)c1n2C`, the outcome was “inactive”.
